# In the OligoGym collection:
# Biological target: ZBTB9
# Experiment: pooled miR-30 sensor sort-seq; sequence = guide strand
# Details: shRNA
# Further: reference of the scale not given here.
row,Sequence,sensor-assay potency score (higher = more potent)
1,TGAGCACTGATCTACTACCTGC,-0.24
2,TTTAAGTAACTGCAAGTCCCAC,-0.539
3,TTTTGCTCTAACTCTTCTCTCA,-0.273
4,TAACACTGCTTTATGAGCCCTA,-0.401
5,TTAAGCTGTAAATCAAATGTAT,-0.457
6,TTGAGTTTCCACATCTGCCAGG,-0.504
7,TTAATGTAGAAGATTTTGGGGG,-0.261
8,TTTCTGAGCACTGATCTACTAC,-0.637
9,TAATTCTCTAAGAATTTCTGAG,-0.361
10,TAAATAATTGAAAATCTGGTTT,-0.887
11,TAAAACATTTACCACTGTCTTT,-1.1
12,TCGGCTTCAATGACACTCGGTA,-0.397

# Biological target: ZC3H13
# Experiment: as above
# Details: shRNA
row,Sequence,sensor-assay potency score (higher = more potent)
1,TTGGATTCCTATCTTCTCGGAT,0.12
2,TTGAACTCTCTTTCCTTTCTGG,0.745
3,TTGTTCTTCATTCTTTCTCTAA,-0.618
4,TATTCCAACATCATCCTCTTTC,0.216
5,TTTTGATCTAACCACTTCTGGT,-0.785
6,TTGATCTAACCACTTCTGGTGA,-0.291
7,TATAATTGCTGCTATAACCTTT,-0.316
8,TTCATTTCTATAGCGCTTCTTT,-0.352
9,TTGAGGTCGTACAACTTGGCTC,-0.282
10,TTTCAGGATAGCTACTTCGAGT,-1.23
11,TAGACTTTCTTAGAGAAGGTGA,0.611
12,TTCTCGGATCTCTTCTCGCTTT,-0.478

# Biological target: ZDHHC14
# Experiment: as above
# Details: shRNA
row,Sequence,sensor-assay potency score (higher = more potent)
1,TTACCTCTTTTATTTGACCAGG,-0.803
2,TTGGAGCTGATCAAGTAGGTGT,0.206
3,TTGATGATGACTTCTTTGGTTC,-0.541
4,TTTGCGATATCTATTTGCCTTT,-0.604
5,TAGTAGCATAACACATAAGTGC,-0.719
6,TTTGTTGTCTGGTTGGAGCTGA,0.539
7,TTGGTCGCACATGTCACTCTGT,0.506
8,TTAGGAATCCTGTTTGCTGTGA,0.039
9,TTACAGAAGAACTTGTTTCTTC,0.472
10,TTGCAGTCTGGCCACAAGCGTC,-1.44

# Biological target: ZDHHC20
# Experiment: as above
# Details: shRNA
row,Sequence,sensor-assay potency score (higher = more potent)
1,TAAAGTACTCTAAAACTGTTGC,0.215
2,TTGTTGTTCTATTTTTTCCAAC,-1.28
3,TTCAGCTCCATTCTCCAGCCAC,-0.374
4,TTATAAAGTACTCTAAAACTGT,-0.589
5,TTGTTGTCTTTCTTGGCTGAAT,-1.21
